# From PubChem BioAssay (NCI)
# Compounds without any hit were thinned out: in the full panel of roughly 83,000, 20% have a hit.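 Percent growth is the endpoint: 0 to 100 indicates growth inhibition (40 means 60% inhibition), 0 means no net growth, and negative values indicate cell death.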 A number with no mark means an inactive call. Calls of active or inactive are those of the source.
# System: MOLT-4 leukemia
# Experiment: NCI-60 one-dose screen, 48 h (100 = growth as untreated, 0 = no growth, -100 = all killed)
# Settings: 10 µM unless noted
# Method: Growth inhibition of the MOLT-4 human tumor cell line is measured as a screen for anti-cancer activity. Cells are grown in 96 well plates and exposed to the test compound for 48 hours. Compounds are tested at a single concentration, which is 10^-5 M for most compounds. The reported endpoint is percent growth (GI% or GIPRCNT), where numbers from 0 - 100% represent growth inhibition, and numbers from -100% - 0 represent cell death. For example, a value of 40 represents 60% growth inhibition. A value of 0 means no net growth occurred over the course of the experiment. A value of -40 indicates 40% of cells at the beginning of the experiment died by the end of the experiment. A value of -100 means all cells are dead at the end of the experiment.
# NCI-60 Human Tumor Cell Lines Screen was performed using the standard one-dose NCI protocol, which is described in more detail at https://dtp.cancer.gov/discovery_development/nci-60/default.htm.
# Compounds with GIPRCNT values below 10 were considered active. Activity score was based on GIPRCNT using the following formula: […]
# Score is 0 for GIPRCNT values of 100 or above, 50 for GIPRCNT values of 0, and 100 for GIPRCNT values of -100.
row,SMILES,growth
1,COC(=O)C12CC(NC(=O)c3csc([C@@H](C[C@H](C(C)C)N(C)C(=O)[C@@H](NC(=O)[C@H]4CCCCN4C)C4CC4)OC(C)=O)n3)(C1)C2,15.9%
2,CC(C)[C@@H]1NC(=O)[C@]2(C)CSC(=N2)c2csc(n2)CNC(=O)C[C@@H](/C=C/CCS)OC1=O,7.47% (active)
3,Nc1c(F)cc(-c2nc3cc(F)ccc3[se]2)cc1F,78.7%
4,ClCCN(CCCl)c1ccc(-n2cnc3c(Cl)ncnc32)cc1,7.06% (active)
5,CC[C@H](C)[C@H](NC(=O)c1cccn1C)C(=O)N(C)[C@H](C[C@@H](OC(C)=O)c1nc(C(=O)N[C@@H](Cc2ccccc2)C[C@H](C)C(=O)OC)cs1)C(C)C,16.2%
6,C/C(=C\c1ccn(-c2ccc(N)cc2C(F)(F)F)n1)[C@@H]1C[C@@H]2O[C@]2(C)CCC[C@H](C)[C@H](O)[C@@H](C)C(=O)C(C)(C)[C@@H](O)CC(=O)O1,9.23% (active)
7,CC(=O)OCC1O[C@@H]([S-])C(OC(C)=O)[C@H](OC(C)=O)[C@@H]1OC(C)=O.[Au+].c1ccc(CN2[CH-]N(Cc3ccccc3)C(c3ccccc3)=C2c2ccccc2)cc1,11.2%
8,COC(=O)[C@@H](C)C[C@H](Cc1ccccc1)NC(=O)c1nc([C@@H](C[C@H](C(C)C)N(C)C(=O)[C@@H](NC(=O)[C@H]2CCCCN2C)C(C)C)OC(C)=O)sc1C(C)C,5.59% (active)
9,COc1cc(/C=C\c2cc(OC)c(OC)c(OC)c2)cc(NS(=O)(=O)c2cccc(Cl)c2)c1OC,9.29% (active)
10,CC1=C(CCCNS(C)(=O)=O)C2=C(C)C3(CC3)[C@@](C)(O)C(=O)C2=C1,90.2%
11,C[C@]12C[C@@H](CO)[C@H](O)C[C@@H]1CC[C@@H]1[C@@H]2CC[C@]2(C)[C@@H](O)CC[C@@H]12,85.8%
12,O[C@H](CN1CC1)[C@@H](O)CN1CC1,32.8%
13,CC(=O)ONc1ccc([N+](=O)[O-])c(C(F)(F)F)c1,96.4%
14,CCC(=O)Nc1ccc(Cl)c(Cl)c1,97.9%
15,COc1ccc(/C=C/c2cc(OC)c(OC)c(OC)c2)cc1NC(=O)/C=C/c1ccc(F)cc1,13.5%
16,CCCCCCCCCCCCCCCCCCOc1ccccc1COP(=O)(O)OOCC[N+](C)(C)C,-36.1% (active)
17,C=CCCCN=C=S,40.7%
18,N/C(=N/N=C/c1ccncc1)N[N+](=O)[O-],84.2%
19,COc1ccc(/C=C\c2cc(OC)c(OC)c(OC)c2)c(NS(=O)(=O)c2ccc(Cl)cc2)c1O,10.1%
20,O=C(CN1CCN(C(=O)c2ccco2)CC1)Nc1ccc(Cl)cc1C(=O)c1ccccc1Cl,54.2%

row,SMILES,growth
1,O=C(N/N=C\c1ccc(N(CCCl)CCCl)cc1)c1cccc([N+](=O)[O-])c1,89.7%
2,O=[N+]([O-])CC(c1ccccc1Cl)c1c(-c2ccccc2)[nH]c2ccccc12 (stereo not given),30.3%
3,O=C(CC1(O)C(=O)N(Cc2ccccc2)c2ccc(F)cc21)c1ccc(C(=O)NCC2CCC3(CC2)OOC2(CCCCC2)OO3)cc1 (stereo not given),-48.9% (active)
4,CC(C)CCC1(CCCl)C(=O)NC(=O)NC1=O,112%
5,CNC12C3C4C1C1C2C3C41C(=O)N[C@H](C(=O)N(C)[C@H](C[C@@H](OC(C)=O)c1nc(C(=O)N[C@@H](Cc2ccccc2)C[C@H](C)C(=O)OC)cs1)C(C)C)C1CC1 (stereo not given in full),-1.54% (active)
6,Oc1c(O)c(Cl)c(Cl)c(Cl)c1Cl,31.1%
7,CC1=C(CCCOC(=O)CN)C2=C(C)C3(CC3)[C@@](C)(O)C(=O)C2=C1,84.5%
8,CCCCN(CCCC)P(=O)(Oc1ccccc1)Oc1ccccc1,39.4%
9,COc1cc2c(cc1OCc1ccccc1)C(CC(C)C)=[N+](C)CC2,91.8%
10,Cc1ccc(Nc2nc3c(s2)C2=CC[C@@H]4[C@H](CC[C@]5(C)C(=O)CC[C@@H]45)[C@@]2(C)CC3)cc1,12.3%
11,COc1ccc(C(=O)c2sc3nc4c(cc3c2N)N2CCC4CC2)cc1OC,77.3%
12,COc1ccc(/C=C\c2cc(OC)c(OC)c(OC)c2)cc1NC(=O)/C=C/c1cc(OC)c(OC)c(OC)c1,47.7%
13,COc1cccc(/C=C/[N+](=O)[O-])c1,50.4%
14,C[C@@H]1CCC2[C@@H](C)[C@H](OC(=O)CCC(=O)NCCNC(=O)Cc3cc(=O)oc4cc(N(C)C)ccc34)O[C@@H]3O[C@]4(C)CC[C@@H]1C23OO4 (stereo not given in full),31.3%
15,C=COC(=O)CCN1CC1,98.2%
16,N#CC1(c2ccccc2)CCN(Cc2ccccc2)CC1,107%
17,OCc1ccc2c(c1)OCO2,91.9%
18,O=C1NC(=O)C(=Cc2ccc(OCCCCC3CCCCC3)c(Cl)c2)C(=O)N1,96.5%
19,Clc1cc(N2CC2)nc(N2CC2)n1,46.6%
20,COC(=O)[C@@H](C)C[C@H](Cc1ccccc1)NC(=O)c1csc([C@@H](C[C@H](C(C)C)N(C)C(=O)[C@H](C)NC(=O)[C@H]2CCCN2C)OC(C)=O)n1,42.6%
